# Shown are actives, neighbours in structure and some others; about 0.74% of the full set was active somewhere.
# eLon inh – inhibitors of E. coli Lon protease, primary screen, biochemical, fluorescence polarization; AID 602123, 2011; inhibition, % at 7.94 µM; 0.42% of 360,000 active; purified E. coli Lon protease; in the data active = inhibition above about 13%, passing the limit was not always enough;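 also: 0% = enzyme with probe and DMSO and 100% = no enzyme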
# RTF Ca sens act – cardiac RTF calcium sensitivity activators, primary screen, biochemical, IANBD-TnC fluorescence, EC20 calcium; Troponin I, cardiac muscle (Homo sapiens) + Troponin T, cardiac muscle (Homo sapiens) + …; IANBD-labeled TnC RTF fluorescence at EC20 calcium; 0% EC20 calcium, 100% full calcium; activation, % at 7.2 µM; 0.24% of 340,000 active;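 active = activation above the mean over all tested compounds plus 3 SD, cut at about 30% in these data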;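 also: rise in fluorescence read as greater calcium sensitivity of cardiac thin filaments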
# LANA DNA inh – inhibitors of KSHV C-LANA binding to DNA, primary screen, biochemical, fluorescence polarization, FAM-LBS DNA, MBP-C-LANA, single point; Kaposi's sarcoma herpesvirus LANA C-terminal domain (residues 932-1162) DNA binding; inhibition, % at 9 µM; 0.078% of 340,000 active;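 active = highest replicate inhibition at or above 60% at 9 µM, even if other replicates fall short; inactive = all replicates below 60% inhibition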;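 also: 0% = neutral control wells and 100% = 4 µM acridine orange control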
# Keap1 Nrf2 FP – Keap1-Nrf2 protein-protein interaction inhibitors, primary screen, biochemical, fluorescence polarization, single point. Kelch-like ECH-associated protein 1 (Homo sapiens), Q14145. 0.15% of 340,000 active. inhibition, % at 9.4 µM. Keap1 Kelch-Nrf2 peptide fluorescence polarization, 1536-well; in the data active = inhibition above about 12%;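 also: human Keap1 Kelch domain with fluorescein labeled Nrf2 9mer peptide probe; 0% = neutral control wells and 100% = peptide positive control; higher means more block of Keap1 binding to Nrf2 peptide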
# Target sequence (Q14145 whole entry, looked up, the tested form may be a part): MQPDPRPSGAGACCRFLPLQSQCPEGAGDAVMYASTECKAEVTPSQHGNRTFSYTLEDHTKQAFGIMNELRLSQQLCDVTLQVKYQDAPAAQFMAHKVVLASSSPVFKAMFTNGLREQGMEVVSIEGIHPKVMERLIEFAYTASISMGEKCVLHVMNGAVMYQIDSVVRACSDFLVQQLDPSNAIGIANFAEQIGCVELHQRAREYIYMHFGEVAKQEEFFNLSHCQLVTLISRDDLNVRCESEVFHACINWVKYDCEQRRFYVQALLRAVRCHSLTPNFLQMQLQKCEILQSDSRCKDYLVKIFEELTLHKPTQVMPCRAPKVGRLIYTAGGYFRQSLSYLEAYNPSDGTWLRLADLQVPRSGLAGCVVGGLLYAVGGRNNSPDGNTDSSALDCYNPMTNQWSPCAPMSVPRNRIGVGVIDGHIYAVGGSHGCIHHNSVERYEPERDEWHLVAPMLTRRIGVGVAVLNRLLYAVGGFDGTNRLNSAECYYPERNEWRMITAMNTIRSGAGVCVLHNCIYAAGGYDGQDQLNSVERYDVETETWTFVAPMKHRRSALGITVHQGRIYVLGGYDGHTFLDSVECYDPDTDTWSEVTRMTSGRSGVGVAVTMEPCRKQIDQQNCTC
# Cardiac RTF inh – cardiac RTF calcium sensitivity inhibitors, primary screen, biochemical, IANBD-TnC fluorescence, EC70 calcium; Troponin I, cardiac muscle (Homo sapiens) + Troponin T, cardiac muscle (Homo sapiens) + …; IANBD-labeled cardiac RTF, Ca2+ fluorescence; inhibition, % at 7.15 µM; 0.12% of 340,000 active;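 active = inhibition above the mean inhibition of all tested compounds plus 3 SD, cut at about 17% in these data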;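 also: assay run at fixed EC70 calcium of 1.6 mM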
# Numbers without * were called inactive; i = inactive; nt = no result given; + = active, no number.
SMILES,eLon inh,RTF Ca sens act,LANA DNA inh,Keap1 Nrf2 FP,Cardiac RTF inh
O=C(CSc1nnc(Cc2cc(=O)[nH]c(=O)[nH]2)n1-c1ccc(F)cc1)NC1CCCC1,16.2*,5.0,6.5,-3.6,-0.9
CCN1CCN(CC(=O)Nc2cc(S(=O)(=O)N3CCCCC3)ccc2Cl)CC1,-5.2,1.8,0.2,2.5,0.8
CCOC(=O)C1(C)CCCN(C(=O)c2ccc(OC)cc2OC)C1 (configuration not stated),4.8,nt,nt,nt,nt
Cc1cc(C)c(-c2cc(C(=O)Nc3c(C)n(C)n(-c4ccccc4)c3=O)[nH]n2)c(O)c1,-1.7,1.7,1.1,0.1,-3.4
CCn1c(O)c(/C=N/NC(=O)c2ccncc2)c(=O)n(CC)c1=S,-203.1,97.4*,-10.5,-159.2,-88.5
COc1ccc(N=C2NC(=O)S/C2=C\c2ccc(N(C)C)cc2)cc1,-87.6,174.2*,3.0,-4.9,-113.8
COCCN1C(=O)/C(=C/c2ccc(N3CCCC3)cc2)SC1=S,-268.2,80.4*,-2.2,-7.9,-53.4
C[C@H](CO)N1C[C@H](C)[C@@H](CN(C)Cc2ccccn2)Oc2ncc(-c3ccccc3)cc2C1=O,1.5,nt,nt,nt,nt
CC1(C(=O)NS(=O)(=O)c2cccc(C#N)c2)CCN1C(=O)Cc1ccccc1Cl (configuration not stated),-0.4,nt,nt,nt,nt
O=C(CSc1nnc(Cc2cc(=O)[nH]c(=O)[nH]2)n1-c1ccc(F)cc1)N1CCCCC1,14.4*,1.0,7.6,-0.1,3.1
COc1ccc(OC)c(NCCN2C(=O)c3ccccc3C2=O)c1,-0.7,nt,nt,nt,nt
COc1ccc(C2C(C#N)=C(N)OC(C(C)(C)C)=C2C#N)cc1OC (configuration not stated),-4.1,1.8,-0.4,-7.8,5.8
COc1ccc(OC)c(-c2oc3ccccc3c(=O)c2O)c1,-8.1,2.3,-0.3,1.1,-2.9
CN1C(=O)/C(=C\c2ccc(N(C)C)cc2)OC1=S,-486.3,45.7*,-2.2,-17.6,-131.8
CCN(CC)c1ccc2c(c1)oc(=O)c1c(Cl)cc(=O)oc12,-157.4,199.9*,6.2,-1.9,-270.3
Cc1ccc(N=Nc2[nH]c3ccccc3c2O)cc1,-4.9,36.2*,2.1,-5.1,-46.9
O=C(NCc1ccccc1)c1ccc2c(=O)n(CCCN3CCCC3=O)c(=S)[nH]c2c1,-1.1,-0.5,0.0,-3.4,-2.1
COc1ccccc1CN(C(=O)CCl)C(C(=O)NC1CCCCC1)c1ccncc1 (configuration not stated),24.7*,1.9,1.5,-10.7,-19.4
COc1ccc(/C=C2\SC(=S)N(CC(=O)N3CCN(C)CC3)C2=O)cc1,-4.3,nt,nt,nt,nt
COc1cccc(/C=N/NC(=O)CCn2c3ccccc3c3ccccc32)c1,2.9,-0.7,-0.8,-4.4,-6.7
Cn1c(=O)c2c(nc(N3CCc4ccccc4C3)n2Cc2ccccc2F)n(C)c1=O,4.3,-1.3,-0.1,0.2,-3.8
O=C1OCc2ccc(NC(=O)C3CC3)cc21,-0.7,3.4,84.1*,2.2,-1.5
CCCCCCN1C=CC(=C/C=C(\C#N)C(=O)OCC)C=C1,i,141.2*,-23.9,-93.4,-262.4
C=CCN1C(=O)/C(=C\C=C2\N(C)c3ccccc3C2(C)C)SC1=S,-107.9,51.0*,-1.7,-14.3,-31.2
OCc1cccc(-c2cnc3c(Nc4cccc(OC(F)(F)C(F)F)c4)nccn23)c1,5.7,nt,nt,nt,nt
SMILES,eLon inh,RTF Ca sens act,LANA DNA inh,Keap1 Nrf2 FP,Cardiac RTF inh
O=c1ccc2c(-c3ccccc3)c3ccc(O)cc3oc-2c1,nt,+,141.8*,97.6*,i
CN1CCN(CC(C)(C)NS(=O)(=O)c2ccc(Cl)cc2)CC1,-4.4,8.3,1.1,-3.2,-11.2
c1coc(-c2nc(-c3ccco3)c(-c3ccco3)nc2-c2ccco2)c1,16.6*,-36.1,5.7,-2.6,106.8*
Fc1cccc(Cl)c1C1SCc2nc3ccccc3n21 (configuration not stated),-3.5,nt,nt,nt,nt
O=C(/C=C/c1ccco1)NC(=S)Nc1ccc(C(=O)O)cc1,-23.3,-6.0,62.0*,-1.0,-1.5
O=c1cc(CN(Cc2ccccc2)Cc2ccccc2)c2c(ccc3ccccc32)o1,-10.9,nt,nt,nt,nt
COc1cc(C2C=C(c3cccs3)Nc3ncnn32)cc(OC)c1OC (configuration not stated),+,385.8*,120.8*,87.7*,-496.8
CN(C)c1ccc(/C=C(/C#N)C(=O)Nc2nc3c(s2)CCN(Cc2ccccc2)C3)cc1,i,51.2*,4.5,-0.8,-60.8
CCc1nc2c(OCC(=O)C(C)(C)C)cccn2c1N(C)C(=O)COc1ccccc1,-1.8,nt,nt,nt,nt
CCCCCCCCN1C(=O)[C@H](CC(=O)N2CCSCC2)C[C@@]2(C(=O)OC)CCCCC=C12,-5.6,nt,nt,nt,nt
Cc1cc2nc(-c3ccc(F)cc3)c(Cc3cccc(Cl)c3)n2c(C)c1Br,-4.7,nt,nt,nt,nt
Cn1c(=O)c2c(ncn2CC(=O)OCC(=O)Nc2ccc(Cl)cc2)n(C)c1=O,3.9,2.0,-2.7,-1.4,3.0
CC(C)CNC(=O)COC(=O)c1c2c(nc3ccccc13)/C(=C/c1cccs1)CC2,-10.3,-2.0,1.2,-0.6,3.4
C=CCN1C(=O)/C(=C/C=C2/N(CC)c3ccc(S(=O)(=O)N(C)C)cc3N2CC)SC1=S,-427.7,429.3*,-26.9,-39.8,-445.5
O=c1cc(-c2ccccc2)oc2cc(O)ccc12,-0.4,9.2,-1.4,-6.9,3.7
O=C(O)CN1C(=O)/C(=C\c2cn(CC(=O)N3CCOCC3)c3ccccc23)SC1=S,-176.0,134.2*,-35.3,-185.9,-154.1
COc1ccc(/C=C2\Oc3cc(OCC(=O)N4CCC[C@H]4C(=O)O)ccc3C2=O)c(OC)c1,-73.9,30.4*,-10.8,-44.3,-43.6
CC(=O)Nc1cccc2c1C(=O)N(c1cccc(C)c1)C2=O,6.7,1.8,0.4,1.4,-2.1
COc1ccccc1N=Cc1c(C)c(C#N)c2[nH]c3ccccc3n2c1=O,-29.5,62.1*,-0.2,0.1,-13.0
CCOC(=O)[C@H]1[C@H]2COc3ccccc3[C@@H]2N2C(=O)CN(Cc3ccc(C)cc3)C(=O)[C@@]12C,-14.1,19.1,60.6*,7.9,-61.9
CC(=O)Nc1sc(/C(C#N)=C/c2ccc(Cl)c(Cl)c2)nc1-c1ccc(C)cc1,-93.6,76.4*,1.2,-14.7,-24.1
CCN(CC)c1ccc(/C=c2\sc3nnc(-c4ccccc4Cl)n3c2=O)cc1,-210.2,46.9*,7.4,-4.0,-62.1
COCCNC(=O)CSc1nc2ccc(N3CCOCC3)cc2c(=O)n1Cc1ccc(OC)cc1,-10.6,2.2,-0.7,-1.3,-2.2
COc1ccc(-c2noc(CCC(=O)NCCc3ccccc3)n2)cc1,-3.1,37.8*,2.2,-5.6,-4.3
CCCS(=O)(=O)NC(=O)C1(C)CCCN(C(=O)c2cncc(Br)c2)C1 (configuration not stated),-7.7,nt,nt,nt,nt

# Screening data from PubChem.
